Holding throughout (conditions): concentration: 1 μM, replicates: in singlicate; n = 1
The subject of assay [1] is AAK1.
For assay [2], the system named is ABL1-nonphosphorylated.
In assay [3] the test system is ABL1-phosphorylated.
For assay [4], the system named is ABL2.
The test system of assay [5] is ACVR1B.
In assay [6] the test system is ACVR1.
Assay [7] concerns ACVR2A.
The subject of assay [8] is ACVR2B.
Assay [9] relates to ACVRL1.
In assay [10] the test system is T1, ADCK3.
T1 construct: gene CABC1

The subject of assay [11] is ADCK4.
Assay [12] concerns AKT1.
In assay [13] the test system is AKT2.
In assay [14] the test system is AKT3.
Assay [15] concerns ALK.
The subject of assay [16] is T2, AMPK-alpha1.
T2 construct: gene PRKAA1

For assay [17], the system named is T3, AMPK-alpha2.
T3 construct: gene PRKAA2

Assay [18] has as its system ANKK1.
Assay [19] deals with T4, ARK5.
T4 construct: gene NUAK1

The subject of assay [20] is T5, ASK1.
T5 construct: gene MAP3K5
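Further: KINOMEscan kinase panel screen.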

With `c1ccc(Oc2ccc(Nc3ccnc4cc(-c5ccc(CNCCN6CCOCC6)o5)ccc34)cc2)nc1` [GW567145], the “%Inh” value in [1] came to 6%; in assay [2], 78%; in assay [3], 12%; in assay [4], 6%; in assay [5], 0%; in assay [6], 8%. Also, the “%Inh” value in [7] is given as 0%; in assay [8] it was 14%; in assay [9] it was 0%; in assay [10] it was 2%; in assay [11], 31%; in assay [12] it was 0%. Moreover, the “%Inh” value in [13] came to 10%; in assay [14] it was 0%; in [15], 0%; in assay [16], 0%; in [17], 0%; in assay [18] it was 34%. The “%Inh” value in assay [19] was found to be 44%; in [20], 0%.
With `COc1ccc(-c2coc3ccc(-c4nnc(SCc5ccc(OC)c(C(F)(F)F)c5)o4)cc23)cc1`, the “%Inh” value in [1] was determined as 2%; in assay [2], 13%; in [3] it was 0%; in assay [4] it was 24%; in assay [5], 7%; in assay [6], 28%. The “%Inh” value in assay [7] is reported as 0%; in assay [8], 0%; in assay [9], 26%; in [10], 21%; in assay [11], 10%; in assay [12] it was 4%. Moreover, the “%Inh” value in assay [13] amounted to 0%; in [14], 0%; in [15], 0%; in [16], 31%; in [17], 0%; in assay [18], 38%. For the same compound, the “%Inh” value in assay [19] was found to be 0%; in assay [20] it was 17%.
Regarding `O=C(Nc1cccc(-c2nn3ccccc3c2-c2ccnc(Nc3cccc(C(F)(F)F)c3)n2)c1)c1c(F)cccc1F` [GSK292658], the “%Inh” value in assay [1] is on record as 0%; in assay [2] it was 11%; in [3] it was 0%; in [4], 21%; in assay [5] it was 0%; in [6], 0%. Also, the “%Inh” value in assay [7], in assay [8], in assay [9], in assay [10], in assay [11] and in [12] was 0% throughout. In addition, the “%Inh” value in assay [13] stood at 8%; in [14], 2%; in assay [15], 0%; in assay [16], 0%; in assay [17] it was 13%; in assay [18] it was 13%. Moreover, the “%Inh” value came to 12% in assay [19] and 2% in assay [20].
With `COc1cccc(C2=C(Nc3ccc(Cl)c(C(=O)O)c3)C(=O)NC2=O)c1` [SB-390769], the “%Inh” value in [1] came to 9%; in assay [2], 11%; in assay [3], 100%; in assay [4], 16%; in [5] it was 0%; in [6] it was 15%. Further, the “%Inh” value in assay [7] was 100%; in assay [8] it was 5%; in [9] it was 0%; in assay [10], 0%; in assay [11] it was 22%; in assay [12], 0%. Also, the “%Inh” value was determined as 0% in assay [13]; 0% in assay [14]; 36% in assay [15]; 6% in assay [16]; 2% in assay [17]; 99.4% in assay [18]. In addition, the figures for the “%Inh” value in assay [19] and in assay [20] were 24% and 12%, respectively.
Turning to `CN1CCN(Cc2cccc(-c3ccc4c(Nc5ccc(Oc6ccccc6)cc5)ccnc4c3)c2)CC1` [GW578342], the “%Inh” value in assay [1] is recorded as 10%; in assay [2], 91.6%; in [3], 20%; in assay [4], 23%; in assay [5], 0%; in assay [6] it was 0%. Also, the “%Inh” value amounted to 0% in assay [7]; 0% in [8]; 0% in [9]; 8% in assay [10]; 9% in assay [11]; 0% in [12]. Further, the “%Inh” value stood at 11% in assay [13]; 0% in assay [14]; 23% in assay [15]; 8% in assay [16]; 0% in assay [17]; 6% in [18]. Also, the “%Inh” value in assay [19] and in [20] was 0% in each case.
Consider `O=C(Nc1n[nH]c2cc(-c3ccoc3)ccc12)C1CC1` [SB-738481], for which the “%Inh” value was found to be 45% in assay [1]; 25% in assay [2]; 0% in assay [3]; 0% in [4]; 0% in assay [5]; 30% in [6]. The “%Inh” value in assay [7] was found to be 19%; in assay [8], 46%; in assay [9] it was 0%; in assay [10] it was 0%; in [11], 0%; in [12], 0%. Moreover, the “%Inh” value is 0% in assay [13]; 0% in [14]; 0% in [15]; 0% in assay [16]; 0% in assay [17]; 23% in assay [18]. Besides, the “%Inh” value in assay [19] and in [20] was 0% throughout.
On to `COc1ccc(Nc2nccc(N3CCC(NC(=O)Nc4cccc(OC)c4)C3)n2)cc1` (centres unmarked) [GSK1379742], for which the “%Inh” value in assay [1] worked out at 4%; in [2] it was 0%; in assay [3] it was 0%; in assay [4], 12%; in [5], 0%; in [6] it was 7%. Also, the “%Inh” value in [7] is listed as 0%; in [8], 0%; in assay [9], 0%; in [10], 1%; in [11], 14%; in [12], 0%. Further, the “%Inh” value is reported as 0% in [13]; 0% in [14]; 25% in assay [15]; 1% in assay [16]; 0% in assay [17]; 0% in assay [18]. Also, the “%Inh” value in [19] is reported as 25%; in assay [20], 5%.
Take `CC(=O)N1CCN(c2ccc(Nc3nccc(-c4sc(C(C)C)nc4-c4cccc(NS(=O)(=O)c5cccc(Cl)c5)c4)n3)cn2)CC1` [GSK1660437]: the “%Inh” value in assay [1] is on record as 0%; in assay [2], 95.8%; in [3] it was 35%; in assay [4], 83%; in [5] it was 70%; in assay [6], 61%. For the same compound, the “%Inh” value worked out at 29% in assay [7]; 72% in [8]; 44% in assay [9]; 73% in assay [10]; 72% in [11]; 0% in [12]. Also, the “%Inh” value is recorded as 5% in [13]; 0% in assay [14]; 7% in assay [15]; 48% in assay [16]; 75% in [17]; 7% in [18]. Moreover, the “%Inh” value in assay [19] and in assay [20] was 0% each time.
Consider `CCS(=O)(=O)c1ccc(OC)c(Nc2nccc(-c3c(-c4cccc(NC(=O)c5c(F)cccc5F)c4)nn4ncccc34)n2)c1` [GSK326180], for which the “%Inh” value in [1] is reported as 22%; in assay [2], 4%; in [3], 10%; in [4] it was 10%; in assay [5], 0%; in assay [6] it was 10%. Also, the “%Inh” value came out at 0% in assay [7]; 0% in assay [8]; 0% in assay [9]; 0% in assay [10]; 18% in assay [11]; 0% in assay [12]. Besides, the “%Inh” value in assay [13] was 15%; in assay [14] it was 0%; in assay [15] it was 25%; in assay [16], 2%; in assay [17] it was 27%; in assay [18], 0%. For the same compound, the figures for the “%Inh” value in assay [19] and in assay [20] were 18% and 20%, respectively.
Take `COc1cccc(C(=O)Nc2cccc(Oc3ccc4nc(NC(=O)C5CC5)cn4n3)c2)c1`: the “%Inh” value was found to be 27% in [1]; 100% in [2]; 99.7% in assay [3]; 96.3% in assay [4]; 0% in assay [5]; 0% in assay [6]. The “%Inh” value in assay [7] came out at 1%; in assay [8], 18%; in assay [9], 8%; in assay [10], 10%; in assay [11], 39%; in assay [12] it was 19%. Moreover, the “%Inh” value in assay [13] worked out at 0%; in assay [14], 3%; in [15], 0%; in [16], 23%; in assay [17], 0%; in assay [18], 0%. Further, the “%Inh” value is 0% in [19] and 7% in assay [20].
